A number with no mark means an inactive call. How the calls were made is not given here.
Molecular target: Pantothenate synthetase (Mycobacterium tuberculosis (strain ATCC 25618 / H37Rv)) (UniProt P9WIL5)
Assay: Recombinant Mtb pantothenate synthetase (PanC) inhibitors, coupled enzyme, confirmatory (AID 375);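 further: 0% = full reaction with vehicle and 100% = no enzyme background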
Conditions: coupled enzyme assay; at 10 µM, stronger effect = higher value

Chain of Pantothenate synthetase (Mycobacterium tuberculosis (strain ATCC 25618 / H37Rv)) (P9WIL5 whole entry, looked up): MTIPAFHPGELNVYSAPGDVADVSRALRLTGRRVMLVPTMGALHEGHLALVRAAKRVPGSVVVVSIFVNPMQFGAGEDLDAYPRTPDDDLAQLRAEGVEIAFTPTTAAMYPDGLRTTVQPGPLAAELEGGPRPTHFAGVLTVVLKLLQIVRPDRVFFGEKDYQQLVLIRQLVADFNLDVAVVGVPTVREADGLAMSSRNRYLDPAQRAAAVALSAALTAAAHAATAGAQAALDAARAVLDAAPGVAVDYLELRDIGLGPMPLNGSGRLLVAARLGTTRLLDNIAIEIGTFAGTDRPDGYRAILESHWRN

Compound	inhibition [%]
COC(=O)COc1ccc(S(=O)(=O)NCCC2=CCCCC2)cc1	2
N#Cc1ccccc1NC(=O)CSc1nnc(-c2ccccc2)n1-c1ccccc1	0
CC(C)OC(=O)c1ccc(OC(=O)c2cccnc2)cc1	0
COCCNc1nc(SCC(=O)N2CCN(c3ccccc3)CC2)nc2ccccc12	5
Cc1cc(Cn2ccnc2)c(C)cc1Cn1ccnc1	1
O=C(NCc1cccs1)C1CC(=O)N(c2ccccc2)C1 (configuration not stated)	0
Cc1nn(-c2ccccc2)c(Cl)c1C1C(C#N)=C(N)OC2=C1C(=O)CC(C)(C)C2 (configuration not stated)	0

From PubChem BioAssay
